The target in assay [1] is Tyrosine-protein kinase receptor UFO (Homo sapiens) (UniProt P30530). The note with it: at 1 µM.
Assay [2] concerns the target Tyrosine-protein kinase Blk (Homo sapiens) (UniProt P51451). Particulars: at 0.1 µM.
The target is the same in assay [3]. Particulars: at 1 µM.
Assay [4] deals with T1, Cytoplasmic tyrosine-protein kinase BMX (Homo sapiens) (UniProt P51813).
T1 sequence (whole entry): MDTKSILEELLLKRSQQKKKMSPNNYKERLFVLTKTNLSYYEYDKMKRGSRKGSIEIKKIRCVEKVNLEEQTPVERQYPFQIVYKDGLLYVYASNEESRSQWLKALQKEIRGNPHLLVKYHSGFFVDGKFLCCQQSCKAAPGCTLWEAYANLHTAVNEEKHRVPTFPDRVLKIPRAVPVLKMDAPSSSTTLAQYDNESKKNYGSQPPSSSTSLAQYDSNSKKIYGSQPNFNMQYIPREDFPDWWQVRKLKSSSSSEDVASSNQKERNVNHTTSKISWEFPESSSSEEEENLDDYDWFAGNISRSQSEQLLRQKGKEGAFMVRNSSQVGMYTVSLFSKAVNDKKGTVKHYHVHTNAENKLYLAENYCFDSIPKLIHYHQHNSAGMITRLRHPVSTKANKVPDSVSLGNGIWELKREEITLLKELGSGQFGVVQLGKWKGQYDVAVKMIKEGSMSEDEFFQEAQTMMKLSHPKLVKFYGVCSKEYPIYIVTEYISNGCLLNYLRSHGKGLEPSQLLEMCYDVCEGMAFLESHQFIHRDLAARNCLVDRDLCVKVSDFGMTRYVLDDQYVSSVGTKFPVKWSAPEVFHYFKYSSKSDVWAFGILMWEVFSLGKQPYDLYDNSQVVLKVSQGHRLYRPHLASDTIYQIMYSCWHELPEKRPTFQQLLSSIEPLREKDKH
The note with it: at 0.1 µM.

Assay [5] deals with T1, Cytoplasmic tyrosine-protein kinase BMX (Homo sapiens). The note with it: at 1 µM.
Assay [6] has as its target Protein-tyrosine kinase 6 (Homo sapiens) (UniProt Q13882). Particulars: at 0.1 µM.
The target is the same in assay [7]. Particulars: at 1 µM.
For assay [8], the target named is Tyrosine-protein kinase BTK (Homo sapiens) (UniProt Q06187). The note with it: at 0.1 µM.
Assay [9] shares this target. Particulars: at 1 µM.
In assay [10] the target is Tyrosine-protein kinase CSK (Homo sapiens) (UniProt P41240). The note with it: at 0.1 µM.
Assay [11] has the same target. The note with it: at 1 µM.
Assay [12] deals with T2, Discoidin domain-containing receptor 2 (Homo sapiens) (UniProt Q16832).
T2 sequence (whole entry): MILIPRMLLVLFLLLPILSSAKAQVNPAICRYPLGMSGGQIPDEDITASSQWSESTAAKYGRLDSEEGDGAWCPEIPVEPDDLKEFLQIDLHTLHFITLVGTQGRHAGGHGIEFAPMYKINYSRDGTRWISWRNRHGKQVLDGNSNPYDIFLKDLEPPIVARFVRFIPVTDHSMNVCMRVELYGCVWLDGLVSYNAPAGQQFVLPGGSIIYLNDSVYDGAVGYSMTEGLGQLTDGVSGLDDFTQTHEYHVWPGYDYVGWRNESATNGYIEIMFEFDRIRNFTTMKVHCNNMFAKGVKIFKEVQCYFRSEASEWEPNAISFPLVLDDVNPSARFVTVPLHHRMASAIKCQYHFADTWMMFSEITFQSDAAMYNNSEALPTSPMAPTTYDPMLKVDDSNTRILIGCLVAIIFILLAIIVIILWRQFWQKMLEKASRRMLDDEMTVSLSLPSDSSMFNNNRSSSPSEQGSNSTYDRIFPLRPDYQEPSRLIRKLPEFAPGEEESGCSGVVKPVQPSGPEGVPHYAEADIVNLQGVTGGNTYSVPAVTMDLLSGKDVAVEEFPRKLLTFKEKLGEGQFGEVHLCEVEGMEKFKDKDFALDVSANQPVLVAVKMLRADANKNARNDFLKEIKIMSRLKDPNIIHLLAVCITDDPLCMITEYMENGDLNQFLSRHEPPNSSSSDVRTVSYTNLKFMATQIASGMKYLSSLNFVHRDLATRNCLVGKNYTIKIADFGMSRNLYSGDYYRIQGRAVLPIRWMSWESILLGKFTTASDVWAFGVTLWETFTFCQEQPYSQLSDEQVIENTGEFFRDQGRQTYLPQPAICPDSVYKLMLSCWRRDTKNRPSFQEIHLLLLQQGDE
The note with it: at 0.1 µM.

The target of assay [13] is T2, Discoidin domain-containing receptor 2 (Homo sapiens). Particulars: at 1 µM.
In assay [14] the target is Epidermal growth factor receptor (Homo sapiens) (UniProt P00533). Particulars: at 0.1 µM.
For assay [15] the target is unchanged. Particulars: at 1 µM.
Assay [16] concerns Epidermal growth factor receptor (Homo sapiens), P00533 [L858R]. The note with it: at 0.1 µM.
For assay [17] the test system is unchanged. The note with it: at 1 µM.
Assay [18] relates to Epidermal growth factor receptor (Homo sapiens), P00533 [L861Q]. Particulars: at 0.1 µM.
For assay [19] the test system is unchanged. Particulars: at 1 µM.
Assay [20] deals with Epidermal growth factor receptor (Homo sapiens), P00533 [T790M]. The note with it: at 0.1 µM.
Epidermal growth factor receptor (Homo sapiens), P00533 [T790M], sequence (P00533 whole entry T790M): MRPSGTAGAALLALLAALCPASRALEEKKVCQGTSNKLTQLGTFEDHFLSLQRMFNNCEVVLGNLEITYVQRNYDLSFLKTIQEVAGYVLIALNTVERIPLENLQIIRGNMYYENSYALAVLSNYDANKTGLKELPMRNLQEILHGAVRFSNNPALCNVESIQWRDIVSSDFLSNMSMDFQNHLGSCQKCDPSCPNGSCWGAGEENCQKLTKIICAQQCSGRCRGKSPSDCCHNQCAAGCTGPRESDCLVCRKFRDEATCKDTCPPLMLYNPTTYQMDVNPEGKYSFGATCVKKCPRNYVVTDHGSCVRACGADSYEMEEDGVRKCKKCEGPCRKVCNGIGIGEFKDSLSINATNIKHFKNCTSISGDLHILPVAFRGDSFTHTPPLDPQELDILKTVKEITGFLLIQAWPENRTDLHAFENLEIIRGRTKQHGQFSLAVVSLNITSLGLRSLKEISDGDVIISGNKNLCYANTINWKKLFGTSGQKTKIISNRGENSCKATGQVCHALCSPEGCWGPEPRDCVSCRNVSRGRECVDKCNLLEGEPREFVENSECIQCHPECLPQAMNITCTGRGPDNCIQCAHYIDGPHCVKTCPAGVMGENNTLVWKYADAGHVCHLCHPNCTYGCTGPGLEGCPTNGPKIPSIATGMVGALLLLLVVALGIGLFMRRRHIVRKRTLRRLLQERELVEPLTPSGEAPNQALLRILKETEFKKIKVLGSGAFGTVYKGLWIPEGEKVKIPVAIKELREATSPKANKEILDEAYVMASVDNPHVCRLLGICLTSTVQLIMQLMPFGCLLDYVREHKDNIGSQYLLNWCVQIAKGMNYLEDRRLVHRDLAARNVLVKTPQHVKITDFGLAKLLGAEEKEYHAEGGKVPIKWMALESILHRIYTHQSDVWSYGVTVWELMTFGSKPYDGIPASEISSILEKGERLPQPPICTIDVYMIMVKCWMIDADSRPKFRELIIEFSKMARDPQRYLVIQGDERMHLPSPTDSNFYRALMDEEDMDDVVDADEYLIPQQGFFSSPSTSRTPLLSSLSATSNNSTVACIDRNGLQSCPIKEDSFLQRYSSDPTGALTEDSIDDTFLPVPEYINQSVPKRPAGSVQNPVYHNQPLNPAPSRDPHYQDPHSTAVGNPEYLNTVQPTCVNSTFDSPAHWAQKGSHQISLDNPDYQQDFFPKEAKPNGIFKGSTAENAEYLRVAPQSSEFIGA

Tyrosine-protein kinase BTK (Homo sapiens), sequence (Q06187 whole entry): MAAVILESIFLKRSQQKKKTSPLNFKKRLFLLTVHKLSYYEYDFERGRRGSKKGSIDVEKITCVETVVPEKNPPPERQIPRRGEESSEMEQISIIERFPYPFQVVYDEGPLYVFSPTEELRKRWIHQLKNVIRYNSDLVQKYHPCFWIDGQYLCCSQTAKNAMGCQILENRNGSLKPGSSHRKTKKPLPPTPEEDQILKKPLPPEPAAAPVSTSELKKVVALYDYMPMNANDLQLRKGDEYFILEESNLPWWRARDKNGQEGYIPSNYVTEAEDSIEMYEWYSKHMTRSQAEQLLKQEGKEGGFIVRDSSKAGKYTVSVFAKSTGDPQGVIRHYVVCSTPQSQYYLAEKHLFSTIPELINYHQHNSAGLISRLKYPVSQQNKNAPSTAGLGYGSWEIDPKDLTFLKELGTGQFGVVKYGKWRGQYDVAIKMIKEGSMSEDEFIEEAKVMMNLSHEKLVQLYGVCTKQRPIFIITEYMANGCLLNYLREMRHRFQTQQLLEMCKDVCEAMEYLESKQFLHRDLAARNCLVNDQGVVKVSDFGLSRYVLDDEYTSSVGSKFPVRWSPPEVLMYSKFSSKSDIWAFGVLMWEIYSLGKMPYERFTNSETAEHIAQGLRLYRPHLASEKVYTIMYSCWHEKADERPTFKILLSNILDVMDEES
Protein-tyrosine kinase 6 (Homo sapiens), sequence (Q13882 whole entry, looked up): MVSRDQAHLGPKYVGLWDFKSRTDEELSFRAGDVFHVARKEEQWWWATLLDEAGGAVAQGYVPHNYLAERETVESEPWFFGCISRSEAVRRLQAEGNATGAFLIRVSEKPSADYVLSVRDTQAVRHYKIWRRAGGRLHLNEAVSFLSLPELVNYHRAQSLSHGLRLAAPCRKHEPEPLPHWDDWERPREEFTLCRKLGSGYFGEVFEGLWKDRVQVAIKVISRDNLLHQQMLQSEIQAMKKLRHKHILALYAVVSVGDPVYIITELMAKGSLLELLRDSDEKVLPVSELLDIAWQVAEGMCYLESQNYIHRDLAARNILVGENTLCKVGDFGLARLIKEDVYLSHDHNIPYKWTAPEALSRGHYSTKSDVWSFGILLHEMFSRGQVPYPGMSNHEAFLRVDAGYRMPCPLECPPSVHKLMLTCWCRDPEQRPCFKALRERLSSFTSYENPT
Tyrosine-protein kinase Blk (Homo sapiens), sequence (P51451 2-505 limits assumed): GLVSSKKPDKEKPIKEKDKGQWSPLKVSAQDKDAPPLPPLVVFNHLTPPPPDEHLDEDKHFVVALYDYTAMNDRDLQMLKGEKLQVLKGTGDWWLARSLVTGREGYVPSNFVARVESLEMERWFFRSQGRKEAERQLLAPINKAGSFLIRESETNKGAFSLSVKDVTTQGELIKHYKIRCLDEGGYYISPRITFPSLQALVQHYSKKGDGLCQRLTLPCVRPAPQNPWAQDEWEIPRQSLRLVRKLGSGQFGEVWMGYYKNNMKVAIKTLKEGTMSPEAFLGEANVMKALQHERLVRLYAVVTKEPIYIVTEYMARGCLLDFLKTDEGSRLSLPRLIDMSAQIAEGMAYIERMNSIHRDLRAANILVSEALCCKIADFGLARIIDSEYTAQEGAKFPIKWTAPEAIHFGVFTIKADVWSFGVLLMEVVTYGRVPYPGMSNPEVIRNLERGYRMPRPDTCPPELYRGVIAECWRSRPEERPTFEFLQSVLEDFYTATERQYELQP
Tyrosine-protein kinase CSK (Homo sapiens), sequence (P41240 2-450 limits assumed): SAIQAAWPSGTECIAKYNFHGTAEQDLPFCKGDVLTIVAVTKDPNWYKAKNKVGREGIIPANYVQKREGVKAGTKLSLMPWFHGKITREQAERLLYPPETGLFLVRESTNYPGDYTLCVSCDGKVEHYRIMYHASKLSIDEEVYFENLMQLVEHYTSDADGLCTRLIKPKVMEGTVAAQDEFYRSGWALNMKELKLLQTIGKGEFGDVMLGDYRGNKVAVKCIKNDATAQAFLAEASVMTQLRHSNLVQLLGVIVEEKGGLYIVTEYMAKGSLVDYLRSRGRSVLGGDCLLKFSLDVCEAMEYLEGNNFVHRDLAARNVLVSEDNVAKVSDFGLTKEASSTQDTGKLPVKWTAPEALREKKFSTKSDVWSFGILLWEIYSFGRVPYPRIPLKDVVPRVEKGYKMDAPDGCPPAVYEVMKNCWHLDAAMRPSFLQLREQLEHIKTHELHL
Epidermal growth factor receptor (Homo sapiens), sequence (P00533 whole entry): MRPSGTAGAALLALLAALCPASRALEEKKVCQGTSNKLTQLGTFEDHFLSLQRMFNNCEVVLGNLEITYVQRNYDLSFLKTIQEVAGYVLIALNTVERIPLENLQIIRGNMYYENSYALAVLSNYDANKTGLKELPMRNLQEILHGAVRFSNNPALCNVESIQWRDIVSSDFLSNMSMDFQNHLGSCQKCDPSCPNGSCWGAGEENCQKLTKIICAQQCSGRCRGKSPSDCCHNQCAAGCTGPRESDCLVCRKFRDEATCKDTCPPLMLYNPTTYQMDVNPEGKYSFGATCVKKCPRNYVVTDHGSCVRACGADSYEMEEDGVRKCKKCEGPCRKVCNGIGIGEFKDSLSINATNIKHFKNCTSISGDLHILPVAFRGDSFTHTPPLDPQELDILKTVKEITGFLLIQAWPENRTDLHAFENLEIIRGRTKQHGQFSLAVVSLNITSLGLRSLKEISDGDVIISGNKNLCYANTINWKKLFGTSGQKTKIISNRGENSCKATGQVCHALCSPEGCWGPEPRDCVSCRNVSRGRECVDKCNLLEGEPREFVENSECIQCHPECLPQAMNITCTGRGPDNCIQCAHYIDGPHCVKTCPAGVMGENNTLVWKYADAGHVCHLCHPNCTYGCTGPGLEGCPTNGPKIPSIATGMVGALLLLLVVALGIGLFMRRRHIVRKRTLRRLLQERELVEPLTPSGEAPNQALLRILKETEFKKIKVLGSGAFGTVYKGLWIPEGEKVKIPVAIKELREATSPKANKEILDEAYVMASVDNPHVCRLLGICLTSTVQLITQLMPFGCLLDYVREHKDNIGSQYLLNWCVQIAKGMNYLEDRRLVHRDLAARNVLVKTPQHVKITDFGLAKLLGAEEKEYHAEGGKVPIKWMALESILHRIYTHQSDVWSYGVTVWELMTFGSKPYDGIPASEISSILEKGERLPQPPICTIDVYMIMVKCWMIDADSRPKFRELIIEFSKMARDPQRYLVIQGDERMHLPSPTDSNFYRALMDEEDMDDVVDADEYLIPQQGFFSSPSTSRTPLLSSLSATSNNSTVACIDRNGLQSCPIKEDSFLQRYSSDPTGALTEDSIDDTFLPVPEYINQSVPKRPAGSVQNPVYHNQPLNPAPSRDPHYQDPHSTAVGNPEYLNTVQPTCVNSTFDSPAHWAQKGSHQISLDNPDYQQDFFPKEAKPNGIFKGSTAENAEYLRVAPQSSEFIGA

For `CS(=O)(=O)Nc1cccc(-c2ccc3c(NC(=O)C4CC4)n[nH]c3c2)c1`, the inhibition in assay [1] was 1.68%; in assay [2] it was 0.09%; in assay [3], 4.51%; in assay [4], 4.15%; in assay [5], 1.52%; in assay [6] it was -1.65%. Also, the inhibition is -2.5% in assay [7]; 0.45% in assay [8]; 1.66% in assay [9]; -2.14% in [10]; -2.39% in assay [11]; 0.9% in assay [12]. For the same compound, the inhibition was 0.99% in [13]; 0.81% in assay [14]; 0.31% in assay [15]; -0.89% in assay [16]; -1.93% in assay [17]; 1.44% in assay [18]. Besides, the inhibition in [19] was -2.52%; in assay [20], -1.89%.

Consider `CN(C)c1cc2c(Nc3ccc4c(cnn4Cc4ccccc4)c3)ncnc2cn1`, for which the inhibition in assay [1] was -3.44%; in assay [2] it was 3.2%; in assay [3] it was 22.6%; in [4], 3.53%; in assay [5] it was 20.8%; in assay [6], 5.3%. Also, the inhibition in [7] stood at 29.2%; in [8] it was 1.09%; in assay [9] it was 9.11%; in [10], 6.06%; in assay [11], 27.6%; in [12], 1.06%. Moreover, the inhibition in [13] came out at 3.09%.

Regarding `CCCN1CCCC(c2ccc(Nc3nc(Nc4cc(F)ccc4C(N)=O)c4cc[nH]c4n3)c(OC)c2)C1` (stereo not drawn), the inhibition was found to be 57.4% in assay [1]; 2.11% in [2]; 6.81% in assay [3]; 5.67% in [4]; 5.71% in assay [5]; 18.1% in assay [6]. Moreover, the inhibition in assay [7] was 67.8%; in assay [8], 0.49%; in assay [9], -1.31%; in assay [10] it was 2.66%; in assay [11] it was 4.58%; in assay [12] it was 2.62%. The inhibition is 4.82% in [13]; 7.23% in assay [14]; 38% in [15]; 9.57% in assay [16]; 37.5% in [17]; 7.28% in assay [18]. Further, the inhibition in assay [19] was 28.4%; in assay [20], 32%.

`Cc1ccc2c(-c3ccnc(Nc4cccc(C(F)(F)F)c4)n3)c(-c3ccccc3)nn2n1`: the inhibition in [1] is -3.9%; in assay [2] it was 12.4%; in assay [3] it was 68.1%; in [4], 7.21%; in assay [5] it was 38.2%; in [6] it was 15.5%. Besides, the inhibition in [7] worked out at 70.9%; in assay [8] it was 0.51%; in assay [9], 5.18%; in assay [10], 4.63%; in [11], 11.4%; in [12], 6.32%. Besides, the inhibition in [13] stood at 47.4%; in assay [14] it was 28.9%; in assay [15], 70.3%; in assay [16], 82.3%; in assay [17], 94.8%; in [18], 48.2%. The inhibition in assay [19] is 88.2%; in assay [20], 10.9%.

As for `NS(=O)(=O)c1ccc(Nc2cc(-c3cccc(O)c3)n[nH]2)cc1`, the inhibition in assay [1] was -5.6%; in assay [2], 3.31%; in [3], 6.67%; in assay [4], -0.08%; in assay [5] it was 4.72%; in [6], 4.78%. The inhibition in [7] was 6.34%; in assay [8], -0.39%; in [9], 0.41%; in assay [10] it was 4.63%; in assay [11] it was 5.32%; in assay [12], 2.49%. For the same compound, the inhibition in assay [13] was found to be 3.91%; in assay [14], 0.67%; in [15], 1.98%; in assay [16] it was 5.34%; in assay [17] it was 5.18%; in assay [18] it was 3.68%. For the same compound, the results for the inhibition in assay [19] and in [20] were 1.85% and 2.46%, respectively.

Consider `O=C1Nc2ccc(-c3cccnc3)cc2C1=Cc1cc(Br)c(O)c(Br)c1`, for which the inhibition is -2.44% in assay [1]; 2.77% in [2]; 10.8% in assay [3]; -2.3% in assay [4]; 4.31% in [5]; 4.36% in [6]. The inhibition was 10.7% in assay [7]; 0.22% in [8]; 1.61% in assay [9]; 4.14% in assay [10]; -1.69% in assay [11]; 2.03% in [12]. The inhibition in assay [13] is 5.97%; in assay [14] it was -0.06%; in assay [15], 5.08%; in assay [16], 4.88%; in [17] it was 10.5%; in assay [18] it was 2.92%. For the same compound, the inhibition was 2.2% in [19] and 2.3% in assay [20].

Consider `NS(=O)(=O)c1cccc(-c2cc3ccncc3cc2OCc2ccccc2)c1`, for which the inhibition in assay [1] was -7.14%; in [2], 2.09%; in [3], 6.09%; in assay [4], -0.13%; in assay [5] it was 4.21%; in assay [6], 4.43%. Besides, the inhibition in assay [7] was 4.64%; in assay [8], -0.27%; in assay [9] it was 0.84%; in assay [10], 5.62%; in [11] it was 4.74%; in [12], 1.4%. Further, the inhibition in assay [13] was 6.85%; in assay [14], -0.75%; in [15], 3.23%; in [16], 4.24%; in assay [17] it was 6.99%; in [18], 4.79%. Further, the inhibition was 3.2% in [19] and 2.32% in assay [20].

Usually inhibition stands for the change of the read-out against control, counted positive when it falls.
